IL-1B inflam inh – qHTS for Inhibitors of Inflammasome Signaling: IL-1-beta AlphaLISA Primary Screen; activity change, % at 57.5 µM; THP-1 LPS/ATP IL-1B secretion, AlphaLISA, 16 h; active compounds read low; 4.7% of 360,000 active; AID 743279, 2014; in the data active = activity change below about -50%; inconclusive = mostly about -30% to -49%
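THP-1 cells pretreated 1 hr with compounds (up to 57.5 uM final), then stimulated with LPS (250 ng/mL final) plus ATP (1.25 mM final); secreted IL-1B measured by AlphaLISA after 16 hr, decreased signal indicating inhibition.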
KB-V1 MDR tox – qHTS assay for MDR1-selective chemotherapeutics: Primary screen using the drug-selected MDR subline cells KB-V1. KB-V1 MDR cells viability, CellTiter-Glo, 72 h. Potency, µM (doses to about 46.1 µM), most hits filed as cytotoxic. 3.4% of 400,000 active. AID 1347076, 2019; note: potency is the fitted concentration of half-maximal effect; nearly all actives have a fitted effect of over 60% in size
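KB-V1 cells (P-gp-expressing MDR subline of KB-3-1) in phenol-red-free DMEM with 10% FBS were exposed to library compounds over a concentration series for 72 h at 37 degrees C. Viability read by CellTiter-Glo luminescence; concentration-effect curves fitted after normalization.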
KB-3-1 cytotox – qHTS assay for MDR1-selective chemotherapeutics: Primary screen using the parental adenocarcinoma cell KB-3-1 | KB-3-1 viability, CellTiter-Glo ATP luminescence, 72 h | Potency, µM (highest dose often 46.1 µM), hits mostly cytotoxic | 1.4% of 400,000 active | AID 1347075, 2019; note: potency is the fitted concentration of half-maximal effect; nearly all actives have a fitted effect of over 60% in size
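Screening of KB-3-1 cells (DMEM, 10% FBS, phenol-red free) ran from lowest to highest compound concentration; after 72 h at 37 °C viability was read luminescently and curves fitted.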
HT1080 IDH1KD tx – qHTS for induction of synthetic lethality in tumor cells producing 2HG: qHTS for the HT-1080-IDH1KD cell line; HT-1080 IDH1 knockdown viability, ATP luminescence, 48 h; Potency, µM (series often up to 46.1 µM), inactives show at the top dose activity, negative = toxicity, hits mostly cytotoxic; 2% of 360,000 active;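 note: potency is the fitted concentration of half-maximal effect; 0% = DMSO wells and -100% = cell-free medium wells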
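Knockdown cells (IDH1KD HT-1080) received compounds 2 h after plating at 750 cells/well and were kept 48 h at 37 °C in 5% FBS RPMI. A CellTiter-Glo luminescence read gave % activity for curve fitting.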
HT1080-NT tox – qHTS for induction of synthetic lethality in tumor cells producing 2HG: qHTS for the HT-1080-NT fibrosarcoma cell line; HT-1080-NT fibrosarcoma viability, CellTiter-Glo ATP luminescence, 48 h; Potency, µM (highest dose often 46.1 µM), for inactives: at the highest dose activity, negative = less viability, usual class: cytotoxic; 1.6% of 360,000 active; AID 686970, 2013;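 note: NT is the 2HG producing partner of a matched IDH1 knockdown line; potency is the fitted concentration of half-maximal effect; 0% = DMSO-treated cells and -100% = media-only wells without cells; nearly all actives have a fitted effect of over 55% in size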
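Luminescent CellTiter-Glo readout after 48 hours of compound exposure at 37 degrees C defined viability of HT-1080-NT cells. Activity was normalized to DMSO wells and cell-free media wells; concentration-response curves were fitted and assigned curve classes.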
* = called active by the depositor; i = inactive; ? = inconclusive; / = not tested or not shown; [ ] = another dose, or the depositor's remark. A selection: hits, their analogues and other compounds. The true share with any hit is near 8.8%. Unless noted, calls come from the whole dose curve; as a rule, active = well fitted curve in the direction sought with a large enough effect; inconclusive = small, poorly fitted or top-dose-only effect, or another doubt; inactive = no such curve, though single readings can be large; an effect the other way counts as inactive or inconclusive. Unless noted, % is set by controls: 0 for no effect and ±100 for the full control effect.

SMILES | IL-1B inflam inh | KB-V1 MDR tox | KB-3-1 cytotox | HT1080 IDH1KD tx | HT1080-NT tox
COc1ccc(CC(N)c2csc(NC(=O)NCCc3ccc(OC)c(OC)c3)n2)cc1 (configuration not stated) | ? | i | i | ? | ?
Cc1ccc(-c2csc(NC(=O)CCNC(=O)c3ccccc3Cl)n2)cc1 | -53* | i | i | -18% | -10%
CCCOc1ccc2ccccc2c1/C=N/n1c(C)nnc1-n1nc(C)cc1C | 12 | 5.8µM* | 5.2µM* | 4.1µM* | ?
CCOC(=O)c1c(C)oc2ncnc(N3CCN(c4ccccc4OC)CC3)c12 | / | i | i | / | /
Cn1c(CN2CCCCC2)nc2cc(NC(=O)c3ccc(F)cc3)ccc21 | ? | 21µM* | ? | -7% | -30%
COC(=O)c1cccc(CC2(C)C(=O)Nc3ccc(OC(F)(F)F)cc32)c1 (configuration not stated) | 12 | ? | i | ? | -14%
Cc1nn(-c2ccccc2)c(Cl)c1C(=O)N1CCN(c2ncnc3c2cnn3-c2ccccc2)CC1 | -74* | ? | ? | ? | 21µM*
COC(=O)c1cccc(/C=N/NC(N)=S)c1O | -26 | 15µM* | ? | 8% | ?
Cc1sc2nc(C3CC3)nc(N3CCN(S(=O)(=O)c4ccc(F)cc4)CC3)c2c1C | -22 | ? | i | ? | 5%
CCn1ncc(/C=N\NC(=O)Cc2ccc([N+](=O)[O-])cc2)c1C | 22 | i | i | 2% | 2%
CC(C)N(C(=O)[C@H]1CC(CC(=O)NCC23CC4CC(CC(C4)C2)C3)C(=O)N2CCc3c([nH]c4ccccc34)[C@]12C)C(C)C (some centres not stated) | -55* | i | i | 2% | -4%
Cc1ccc(C)c(N2CCN(C(=O)c3cccn4c(=O)c5sccc5nc34)CC2)c1 | 42 | ? | ? | 16µM* | 13µM*
CC(C)C1C(=O)N(Cc2cn(CC3CCCCC3)nn2)CCS(=O)(=O)N1Cc1ccc(-c2ccc(F)nc2)cc1 (configuration not stated) | ? | ? | 16µM* | ? | ?
CSCCC(C(=O)Nc1c(C)cccc1C)N1CCN(C/C=C/c2ccccc2)CC1 (configuration not stated) | -21 | i | i | -14% | -27%
Cc1noc(C)c1COc1ccc(C(=O)O)cc1 | 15 | i | i | 5% | ?
O=C(CSc1nnc(-c2cccs2)n1-c1ccccc1)N1CCCc2ccccc21 | ? | 16µM* | i | ? | -31%
COC(=O)N/N=C/c1cc(Cl)c(OCc2ccc(F)cc2)c(OC)c1 | 9 | i | i | ? | -26%
Cc1cccc(NC(=O)CCc2c(C)nc3nc(CNC(=O)c4cccc(F)c4)nn3c2C)c1 | / | i | i | / | /
O=C(c1ccncc1)N(Cc1cc2ccccc2[nH]c1=O)C1CCCCC1 | 5 | ? | 9.2µM* | 5.6µM* | 7.1µM*
CCOCCCNC(=O)c1cc2c(=O)[nH]c3ccccc3c2s1 | ? | ? | i | 15% | ?
CCc1cccc(NC(=O)CCn2nc(C)cc2C)c1 | / | i | i | / | /
Cc1ccccc1CSCCNC(=O)CN(c1ccccc1)S(=O)(=O)N(C)C | / | 16µM* | ? | / | /
CC(C(=O)NCCS(=O)(=O)c1ccc(Cl)cc1)S(=O)(=O)c1ccc(Cl)cc1 (configuration not stated) | -20 | ? | i | -2% | 3%
O=C(/C=C/c1ccc(-c2ccccc2[N+](=O)[O-])o1)c1ccc(F)cc1 | -99* | i | i | -28%[9.24 µM] | 16µM*
Cc1ccc(Sc2ncccc2COC(=O)NC(C)C)cc1 | 10 | i | i | -12% | -15%
Cc1cc(C)c(C(=O)/C=C/c2cccc3ccccc23)c(=O)[nH]1 | -85* | 8.2µM* | 6.5µM* | ? | ?
OCCN1CCN(c2ncnc3c2ncn3[C@H]2CN(Cc3cccc(C(F)(F)F)c3)C[C@@H](CO)O2)CC1 | 9 | i | i | -3% | 3%
COc1cc(/C=N\NC(=O)c2ccc(-c3ccccc3)cc2)cc(OC)c1O | ? | i | i | -21% | 0%

From PubChem
